20 compounds from PubChem BioAssay can be followed below.

Assay [1] in a line: antimalarial activity against Dd2 strain (AID 2302;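 active means growth inhibition above 50% at the single 2 µM test dose, taken to imply half-maximal potency below 2 µM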;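 further: 0% = DMSO untreated growth and 100% = chloroquine plus artemisinin killed control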). The following applies: P. falciparum Dd2 in RBCs, LDH growth readout, 72 h; at 2 µM; stronger effect = higher value.
Assay [2] can be described thus: HepG2 cytotoxicity, primary screen, cytotoxicity control for P. falciparum antimalarial project, cell-based, ATP luminescence (AID 2303;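 active means inhibition above 50%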;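 further: 0% = DMSO wells and 100% = digitonin-killed cells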). The following applies: HepG2 viability, 24-48 h, at 10 µM, stronger effect = higher value.
For assay [3], the target named is L-lactate dehydrogenase (Plasmodium falciparum (isolate CDC / Honduras)) (UniProt Q27743). Briefly: PfLDH activity inhibition – cell lysate, 3D7 strain, counter-screen for P. falciparum growth inhibition project (AID 2304).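 Further: 0% = vehicle and 100% = reference inhibitor.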 The note with it: P. falciparum 3D7 crude extract, LDH APAD/NBT absorbance; at 2 µM; stronger effect = higher value. Background: A counterscreen serves to expose hits that act by an unwanted route or on another target.

A short description of assay [4]: inhibition of 3D7 malaria parasite growth – strain 3D7 (AID 2306).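 Further: 0% = DMSO wells and 100% = chloroquine plus artemisinin control wells.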 The following applies: P. falciparum 3D7 erythrocytic growth, LDH absorbance, 72 h; at 2 µM; stronger effect = higher value.
Assay [5] concerns the target Calcium-dependent protein kinase 1 (Plasmodium falciparum (isolate 3D7)) (UniProt P62344). Briefly: PfCDPK1 kinase inhibitors, biochemical, TCAMS library (AID 1159585; cut-off not given, nearly all actives have IC50 up to about 0.98 µM;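 further: inhibitors leave more ATP so luminescence rises with inhibition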). The following applies: recombinant PfCDPK1, Kinase-Glo ATP depletion luminescence. (In general: Kinase-Glo reads ATP consumption through a luciferase reaction.)
Assay [6] has as its target Plasmodium falciparum protein kinase 6 (PK6, PF3D7_1337100) (UniProt Q8IDW1). Briefly: PfPK6 kinase inhibitors, biochemical, TCAMS library (AID 1159586). The following applies: recombinant PfPK6, Kinase-Glo ATP depletion luminescence.
Assay [7] concerns the target Protein kinase 7 (PK7), Plasmodium falciparum 3D7 (PF3D7_0213400) (UniProt Q7YTF7). Briefly: inhibition of Plasmodium PK7 catalytic activity – biochemical, TCAMS antimalarial set, Kinase-Glo luminescence (AID 1159587). The following applies: recombinant PfPK7, Kinase-Glo ATP depletion luminescence.
The target in assay [8] is Calcium-dependent protein kinase 4 (Plasmodium falciparum (isolate 3D7)) (UniProt Q8IBS5). Briefly: PfCDPK4 kinase inhibitors, biochemical, TCAMS library (AID 1159588; cut-off not given, nearly all actives have IC50 up to about 0.91 µM). The note with it: recombinant PfCDPK4, Kinase-Glo ATP depletion luminescence.

Values without a mark were called inactive. For some of these results: Potency and affinity values are given separately. Active and inactive are the calls of the source. Unless noted, how the calls were made is not given here.

Sequence of L-lactate dehydrogenase (Plasmodium falciparum (isolate CDC / Honduras)) (Q27743 whole entry, looked up): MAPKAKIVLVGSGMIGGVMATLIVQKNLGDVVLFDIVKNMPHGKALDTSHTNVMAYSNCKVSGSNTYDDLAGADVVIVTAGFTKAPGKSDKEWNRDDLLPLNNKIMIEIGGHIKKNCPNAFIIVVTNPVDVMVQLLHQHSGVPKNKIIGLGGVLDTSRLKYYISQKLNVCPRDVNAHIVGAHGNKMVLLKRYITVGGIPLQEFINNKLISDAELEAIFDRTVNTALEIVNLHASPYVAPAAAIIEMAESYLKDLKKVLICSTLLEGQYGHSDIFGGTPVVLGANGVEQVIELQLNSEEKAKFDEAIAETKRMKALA
Sequence of Protein kinase 7 (PK7), Plasmodium falciparum 3D7 (PF3D7_0213400) (Q7YTF7 1-343): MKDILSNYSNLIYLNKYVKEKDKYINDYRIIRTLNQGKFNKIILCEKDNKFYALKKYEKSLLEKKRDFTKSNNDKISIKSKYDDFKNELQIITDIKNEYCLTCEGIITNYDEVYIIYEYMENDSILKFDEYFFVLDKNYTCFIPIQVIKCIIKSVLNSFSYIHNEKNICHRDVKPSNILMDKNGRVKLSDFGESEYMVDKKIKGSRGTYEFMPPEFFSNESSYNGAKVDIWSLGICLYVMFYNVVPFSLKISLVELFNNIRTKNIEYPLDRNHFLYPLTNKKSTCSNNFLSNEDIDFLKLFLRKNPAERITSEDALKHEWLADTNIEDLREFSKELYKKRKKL
Sequence of Plasmodium falciparum protein kinase 6 (PK6, PF3D7_1337100) (Q8IDW1 1-305): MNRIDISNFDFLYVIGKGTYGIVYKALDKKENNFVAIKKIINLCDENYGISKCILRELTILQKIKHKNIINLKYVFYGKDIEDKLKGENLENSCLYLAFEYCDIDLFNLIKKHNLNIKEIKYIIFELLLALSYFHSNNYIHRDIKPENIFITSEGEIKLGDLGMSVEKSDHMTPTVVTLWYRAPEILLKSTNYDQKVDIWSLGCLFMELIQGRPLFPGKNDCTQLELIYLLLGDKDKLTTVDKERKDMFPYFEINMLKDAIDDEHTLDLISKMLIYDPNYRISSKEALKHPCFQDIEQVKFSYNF
Sequence of Calcium-dependent protein kinase 1 (Plasmodium falciparum (isolate 3D7)) (P62344 whole entry, looked up): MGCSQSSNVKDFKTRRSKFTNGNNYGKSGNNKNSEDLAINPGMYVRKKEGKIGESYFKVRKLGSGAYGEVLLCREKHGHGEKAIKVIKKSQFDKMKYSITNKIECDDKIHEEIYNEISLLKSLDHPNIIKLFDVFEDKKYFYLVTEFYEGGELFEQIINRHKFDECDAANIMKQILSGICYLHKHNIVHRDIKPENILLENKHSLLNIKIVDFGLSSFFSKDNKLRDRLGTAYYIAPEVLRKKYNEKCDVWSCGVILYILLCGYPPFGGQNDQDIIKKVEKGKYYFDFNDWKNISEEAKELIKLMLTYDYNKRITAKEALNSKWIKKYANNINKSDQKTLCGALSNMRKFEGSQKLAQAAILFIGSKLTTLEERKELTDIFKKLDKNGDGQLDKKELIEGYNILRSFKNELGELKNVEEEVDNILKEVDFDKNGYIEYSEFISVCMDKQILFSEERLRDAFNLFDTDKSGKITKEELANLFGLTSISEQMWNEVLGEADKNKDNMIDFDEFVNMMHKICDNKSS
Sequence of Calcium-dependent protein kinase 4 (Plasmodium falciparum (isolate 3D7)) (Q8IBS5 whole entry, looked up): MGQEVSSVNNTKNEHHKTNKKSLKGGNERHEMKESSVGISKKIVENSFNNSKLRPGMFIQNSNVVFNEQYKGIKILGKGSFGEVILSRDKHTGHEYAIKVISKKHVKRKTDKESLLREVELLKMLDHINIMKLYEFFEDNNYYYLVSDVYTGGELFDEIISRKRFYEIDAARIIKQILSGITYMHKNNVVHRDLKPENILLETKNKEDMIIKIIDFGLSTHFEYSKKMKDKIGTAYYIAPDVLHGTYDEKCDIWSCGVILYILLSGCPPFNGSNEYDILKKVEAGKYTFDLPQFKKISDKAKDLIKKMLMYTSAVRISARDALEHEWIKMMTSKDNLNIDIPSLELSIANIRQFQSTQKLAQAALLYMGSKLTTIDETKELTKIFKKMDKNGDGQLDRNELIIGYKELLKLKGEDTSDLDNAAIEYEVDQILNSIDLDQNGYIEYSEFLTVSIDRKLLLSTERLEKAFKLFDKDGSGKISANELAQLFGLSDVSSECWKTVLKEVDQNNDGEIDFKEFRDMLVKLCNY

What is called inhibition is the change of the read-out against control, counted positive when it falls. Regarding `CCCC(C)Nc1nc(C)cc(N[C@@H](Cc2ccccc2)C(=O)NCc2ccc(C)cc2)n1` (stereo not given in full), the values for the growth inhibition in assay [1] and in assay [4] were 93% (active) and 101% (active), respectively. The inhibition was 22% in assay [2] and 5% in assay [3]. Besides, the outcome in assay [5], in assay [6], in assay [7] and in assay [8] was inactive.
Turning to `COc1ccc(S(=O)(=O)Nc2ccc(C(=O)NCc3ccccc3C(F)(F)F)cc2)cc1N1CCN(CC2CC2)CC1`, the growth inhibition in assay [1] was 5%; in assay [4] it was 92% (active). The inhibition is 27% in assay [2] and -3% in assay [3]. Moreover, the outcome in assay [5], in assay [6], in assay [7] and in assay [8] was inactive.
For `CCNC(=O)Nc1cccc(-c2cccc(-c3nc4c(C)cccc4[nH]3)c2)c1`, the values for the growth inhibition in assay [1] and in assay [4] were 31% and 85% (active), respectively. For the same compound, the inhibition in assay [2] is 7%; in assay [3], 4%. In addition, the result in assay [5], in assay [6], in assay [7] and in assay [8] was inactive.
In the case of `Cc1cccc2[nH]c(-c3ccc(-c4cccc(CN5CCC(CCN6CCCCC6)CC5)c4)s3)nc12`, the growth inhibition in assay [1] is 100% (active); in assay [4] it was 101% (active). The inhibition was 99% (active) in assay [2] and -3% in assay [3]. The outcome in assay [5], in assay [6], in assay [7] and in assay [8] was inactive.
On to `c1ccc(CN2CCC(NCc3ccc(-c4ccc(CNCc5cccnc5)cn4)cc3)CC2)cc1`, for which the growth inhibition in assay [1] was 13%; in assay [4] it was 97% (active). The values for the inhibition in assay [2] and in assay [3] were -1% and -5%, respectively. Besides, the outcome in assay [5], in assay [6], in assay [7] and in assay [8] was inactive.
Consider `COc1cc(F)c2ncc(Cl)c(CCN3CCC(NCc4ccc5c(n4)NC(=O)CS5)CC3)c2c1`, for which the values for the growth inhibition in assay [1] and in assay [4] were 41% and 99% (active), respectively. For the same compound, the figures for the inhibition in assay [2] and in assay [3] were 18% and 3%, respectively. The outcome in assay [5], in assay [6], in assay [7] and in assay [8] was inactive.
On to `C#CCN(Cc1cc2c(=O)[nH]c(N)nc2cc1C)c1ccc(C(=O)N[C@@H](CCC(=O)O)C(=O)O)cc1`, for which the growth inhibition was 74% (active) in assay [1] and 92% (active) in assay [4]. Moreover, the inhibition is 28% in assay [2] and -1% in assay [3]. The result in assay [5], in assay [6], in assay [7] and in assay [8] was inactive.
In the case of `O=C(Nc1ccccc1)N(Cc1cccc(-c2cccc(CNCc3ccc4c(c3)OCO4)c2)c1)C1CCN(Cc2ccccc2)CC1`, the values for the growth inhibition in assay [1] and in assay [4] were 84% (active) and 101% (active), respectively. In addition, the inhibition in assay [2] is 96% (active); in assay [3] it was 0%. Moreover, the outcome in assay [5], in assay [6], in assay [7] and in assay [8] was inactive.
With `CS(=O)(=O)CCNCc1cccc(-c2cc3c(Nc4ccc(OCc5cccc(F)c5)c(Cl)c4)ncnc3s2)c1`, the growth inhibition in assay [1] is 97% (active); in assay [4] it was 101% (active). Also, the inhibition in assay [2] is 5%; in assay [3], 1%. For the same compound, the outcome in assay [5], in assay [6], in assay [7] and in assay [8] was inactive.
In the case of `COc1ccc2nccc(NN=Cc3cccc(F)c3)c2c1`, the values for the growth inhibition in assay [1] and in assay [4] were 65% (active) and 102% (active), respectively. Also, the inhibition in assay [2] was 13%; in assay [3], 2%. In addition, the result in assay [5], in assay [6], in assay [7] and in assay [8] was inactive.
Take `Cc1[nH]c2ccc(-c3ccccc3)cc2c(=O)c1Br`: the growth inhibition in assay [1] and in assay [4] was 97% (active) in each case. The figures for the inhibition in assay [2] and in assay [3] were -13% and 4%, respectively. Besides, the outcome in assay [5], in assay [6], in assay [7] and in assay [8] was inactive.
`COc1cc(CNCCCNc2nc3ccsc3c(=O)[nH]2)c2[nH]cc(Cl)c2c1`: the values for the growth inhibition in assay [1] and in assay [4] were -2% and 96% (active), respectively. The results for the inhibition in assay [2] and in assay [3] were 29% and 2%, respectively. Also, the result in assay [5], in assay [6], in assay [7] and in assay [8] was inactive.
Consider `CC(Cc1ccc(C(=O)N2CCN(C(=O)c3ccc(CC(C)NCCc4cccc(Cl)c4)cc3)CC2)cc1)NCCc1cccc(Cl)c1` (stereo not given), for which the growth inhibition in assay [1] is 85% (active); in assay [4] it was 101% (active). The inhibition in assay [2] was 99% (active); in assay [3], -4%. Also, the outcome in assay [5], in assay [6], in assay [7] and in assay [8] was inactive.
In the case of `CC(CN(C)C)C(=O)Nc1cccc(-c2cccc(-c3nc4ccc(F)cc4[nH]3)c2)c1` (stereo not given), the growth inhibition in assay [1] was 94% (active); in assay [4], 101% (active). Besides, the figures for the inhibition in assay [2] and in assay [3] were 29% and 5%, respectively. The result in assay [5], in assay [6], in assay [7] and in assay [8] was inactive.
Turning to `CCCCCN(C(=O)Nc1cc(C(F)(F)F)cc(C(F)(F)F)c1)C(C)c1nc2ccccc2c(=O)n1CC` (stereo not given), the growth inhibition was 101% (active) in assay [1] and 100% (active) in assay [4]. In addition, the inhibition in assay [2] is -3%; in assay [3], 3%. The result in assay [5], in assay [6], in assay [7] and in assay [8] was inactive.
For `O=S(=O)(Nc1cccc(CCN2CCC(N3CCCCC3)CC2)c1)c1ccccc1C(F)(F)F`, the growth inhibition in assay [1] is 32%; in assay [4] it was 82% (active). For the same compound, the inhibition was 21% in assay [2] and 1% in assay [3]. For the same compound, the result in assay [5], in assay [6], in assay [7] and in assay [8] was inactive.
Turning to `CC(C)NCc1cccc(-c2ccc(NC(=O)c3ccc(C#N)cc3)cc2)c1`, the growth inhibition in assay [1] is 8%; in assay [4], 99% (active). The inhibition in assay [2] was 15%; in assay [3], 3%. Moreover, the result in assay [5], in assay [6], in assay [7] and in assay [8] was inactive.
In the case of `CCCN(CCC)C(=O)c1cc(-c2cccc(C)c2)nc2ccccc12`, the figures for the growth inhibition in assay [1] and in assay [4] were 59% (active) and 86% (active), respectively. Moreover, the inhibition in assay [2] is 17%; in assay [3] it was -6%. The result in assay [5], in assay [6], in assay [7] and in assay [8] was inactive.
Consider `NCCCCc1c(-c2ccc(Cl)c(Cl)c2)[nH]c2ccc(Cl)cc12`, for which the growth inhibition is 20% in assay [1] and 97% (active) in assay [4]. Further, the inhibition was 33% in assay [2] and -9% in assay [3]. Besides, the result in assay [5], in assay [6], in assay [7] and in assay [8] was inactive.
With `COCCNCc1ccc(-c2cccc(CN(C(=O)NCCc3ccccc3)C3CCN(Cc4ccccc4)CC3)c2)cc1`, the growth inhibition was 90% (active) in assay [1] and 88% (active) in assay [4]. The inhibition in assay [2] is 25%; in assay [3] it was -4%. The result in assay [5], in assay [6], in assay [7] and in assay [8] was inactive.
